Measurements taken from PubChem BioAssay AID1159580 (chemical genetic matrix, 2015).
Hit rate of the full screen: of about 5,500 compounds, about 2,000 (36%) were called active. Not shown: some 18% with an inconclusive outcome. Cut-off read from the data, not from the text of the source: active = normalized growth mostly below about 0.91 (no sharp cut-off); inconclusive = no clear call, values can overlap the other calls; inactive = mostly above about 0.92. The list shows a part of the results.

Assay: chemical genetic growth profiling, strain panel (AID 1159580);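 note: tested at 20 µM; growth read once vehicle control cultures reached saturation at 30 °C; 1 = growth at the plate median or of vehicle wells; lower values mean less growth of the strain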
Conditions: S. cerevisiae deletion strains, growth OD

Measured: normalized growth

CCC(C)[C@H]1O[C@]2(CC[C@@H]1C)C[C@@H]1C[C@@H](C/C=C(\C)[C@@H](OC3C[C@H](OC)C(O[C@H]4C[C@H](OC)[C@@H](O)[C@H](C)O4)[C@H](C)O3)[C@@H](C)/C=C/C=C3\CO[C@@H]4[C@H](O)C(C)=C[C@@H](C(=O)O1)[C@]34O)O2 (stereo partly drawn)
inactive: locus YHR030C, strain SLT2, stronger effect = lower value 0.995 | locus YHR079C, strain IRE1, stronger effect = lower value 0.992 | locus YJL095W, strain BCK1, stronger effect = lower value 0.964 | locus YJR066W, strain TOR1, stronger effect = lower value 0.941 | locus YLR113W, strain HOG1, stronger effect = lower value 0.993 | locus YNL183C, strain NPR1, stronger effect = lower value 0.948 | locus YOR231W, strain MKK1, stronger effect = lower value 1 | locus YPL256C, strain CLN2, stronger effect = lower value 0.94
